In the library only some 3.5% were active in any assay of this set; here they are far more common.
FBW7 act – FBW7 E3 ligase activators, primary screen, biochemical, AlphaScreen, human; F-box/WD repeat-containing protein 7 (Homo sapiens), Q969H0; actives 0.13% (n = 650,000); normalized activity (activation), % at 26.1 µM; AID 1259310, 2017; AlphaScreen FBW7–phospho-cyclin E peptide binding, activator screen; in the data active = normalized activity above about 1.9%;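 note: purified mutant Fbw7 with reduced substrate affinity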
MITF primary – MITF inhibitors, primary screen, biochemical, AlphaScreen, human; AlphaScreen MITF homodimerization, bead proximity signal; inhibition, % at 2.6 µM; actives 0.91% (n = 650,000); in the data active = inhibition above about 50%
TEAD-YAP inh – TEAD-YAP interaction inhibition, primary screen, TEAD-YAP interaction inhibitor project, luminescence, HEK-TIYL cells | inhibition, % at 9.12 µM | AID 1259422, 2018 | TEAD-Gal4/YAP UAS-luciferase luminescence | actives 1.4% (n = 640,000); in the data active = inhibition above about 32%
GPR151 ag – activators of human GPR151, primary screen, cell-based, PathHunter beta-arrestin, luminescence | G-protein coupled receptor 151 (Homo sapiens), Q8TDV0 | PathHunter beta-arrestin GPR151 cells | activation, % at 11.2 µM | actives 1% (n = 650,000); in the data active = activation above about 4.9%
Target sequence (Q8TDV0 whole entry, looked up): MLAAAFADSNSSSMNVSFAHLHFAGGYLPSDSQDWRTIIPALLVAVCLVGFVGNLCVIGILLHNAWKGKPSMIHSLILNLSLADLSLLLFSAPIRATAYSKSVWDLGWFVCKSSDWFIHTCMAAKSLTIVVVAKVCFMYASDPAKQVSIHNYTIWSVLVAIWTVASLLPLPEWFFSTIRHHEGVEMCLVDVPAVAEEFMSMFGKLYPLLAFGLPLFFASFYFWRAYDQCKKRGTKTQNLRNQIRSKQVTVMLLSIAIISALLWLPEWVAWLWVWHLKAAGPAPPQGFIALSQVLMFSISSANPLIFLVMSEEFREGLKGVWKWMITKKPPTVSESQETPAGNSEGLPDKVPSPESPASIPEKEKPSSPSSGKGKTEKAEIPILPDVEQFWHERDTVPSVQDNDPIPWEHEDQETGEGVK
GPR151 confirm – GPR151 activators, triplicate retest, confirmation, cell-based, PathHunter beta-arrestin, luminescence; shares compounds with GPR151 ag; GPR151 PathHunter beta-arrestin cells, 90 min; % of EA-reagent control over plate median; activation, % at 11.2 µM; 6,700 tested, under 10 active; AID 1508609, 2020;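 active = mean percent activation across replicates above the confirmation screen cutoff of 4.91%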
GPR119 ag – GPR119 activators in beta-arrestin cells, counter-screen for GPR151 activator project, cell-based, PathHunter beta-arrestin, luminescence, triplicate. shares compounds with GPR151 ag. 90 min; 0 = compound-well median, 100 = enzyme-acceptor control. activation, % at 11.2 µM. actives 0.3% (n = 6,700);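 active = mean percent activation in the counterscreen above 29.09%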;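 note: counterscreen on off-target GPR119 to flag nonselective hits from the GPR151 activator screen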
A number is an active result; i = inactive; nt = no result given.

SMILES	FBW7 act	MITF primary	TEAD-YAP inh	GPR151 ag	GPR151 confirm	GPR119 ag
COC(=O)c1ccc(/C=C2/C(=O)NN(c3ccc(C)c(C)c3)C2=O)cc1	i	i	i	5.2	i	i
COc1ccc(OC)c(C2NC(=O)NC(C)=C2C(=O)OC(C)C)c1 (stereo not given)	i	i	i	5.1	i	i
CC(Cl)(Cl)/C(O)=C(\C#N)c1nnc2n1CCCCC2	i	i	i	i	nt	nt
COc1ccc(C(=O)NC(c2ccccc2OC)c2cc(Cl)c3cccnc3c2O)cc1 (stereo not given)	i	i	i	i	nt	nt
Cc1ccc(N2CC(C(=O)N3CCCCCC3)CC2=O)cc1 (stereo not given)	i	i	i	4.9	i	i
O=C(Nc1ccc2c(c1)CN(C(=O)Cn1c(=O)oc3ccccc31)CC2)C1CCCO1 (stereo not given)	i	i	i	6.8	i	i
COc1ccc(CN[C@H]2C[C@H]3C(=O)N[C@@H](Cc4ccc(Cl)cc4)C(=O)N3C2)cc1	i	i	i	i	nt	nt
COc1ccccc1NC(=O)[C@H]1O[C@@H]2OC(C)(C)O[C@@H]2[C@H]2OC(C)(C)O[C@H]21	i	i	i	6.9	i	i
CN(C)c1ccc(N=Cc2ccc(O)cc2)cc1	i	i	i	i	nt	nt
CC(C)(C)OC(=O)N1CCN(c2nccc(-c3ccc(-c4ccc(Cl)cc4)s3)n2)CC1	nt	nt	nt	5.3	i	i
CC(=O)Nc1nnc(COc2ccc(Br)cc2)s1	i	i	i	7.9	i	i
Cn1c(SCC(=O)N(C2CCCCC2)C2CCS(=O)(=O)C2)nnc1C(F)(F)F (stereo not given)	i	i	i	i	nt	nt
CC(C)CCNC(=O)c1c(O)c2cccc3c2n(c1=O)CC3	i	i	i	7.0	i	i
COc1ccccc1-n1c(CNC(=O)c2ccc(S(=O)(=O)N3CCCCC3)cc2)nnc1SCC(=O)Nc1nccs1	i	i	i	5.4	i	i
COc1ccc(NC(=O)CCNC(=O)C2O[C@@H]3OC(C)(C)O[C@@H]3[C@H]3OC(C)(C)O[C@@H]23)cc1 (stereo not given in full)	i	i	i	i	nt	nt
COC(=O)c1ccc(CN(c2ccccc2)S(=O)(=O)c2ccccc2)cc1	i	i	i	i	nt	nt
COc1cccc2c1OCCCN(Cc1nc(Cc3ccccc3Cl)no1)C2	i	i	i	5.7	i	i
Ic1ccc(-c2ncc3ccccn23)cc1	i	i	i	i	nt	nt
Cc1c(C(=O)N2CCCCCC2)sc2ncn(CC(=O)N3CCC(C)CC3)c(=O)c12	i	i	i	i	nt	nt
CCN1CCN(CC(O)COCc2ccc3c(c2)OCO3)CC1 (stereo not given)	i	i	i	i	nt	nt
c1ccc(CN2CCC(N3CCN(C4CC5CCC4C5)CC3)CC2)cc1 (stereo not given)	i	i	i	i	nt	nt
COCCCNC(=O)Cc1csc2nc(-c3ccc(Cl)cc3)cn12	i	i	i	i	nt	nt
O=C(C1CCCC1)N(c1ccc(Cl)cc1)C1C=CS(=O)(=O)C1 (stereo not given)	i	i	i	i	nt	nt
CCOC(=O)C1=C(CN2CCN(CC)CC2)NC(=O)NC1c1cc(C)ccc1C (stereo not given)	i	i	i	7.5	i	i
CCC(C)n1c(=N)c(C(=O)NC2CCCCC2)cc2c(=O)n3cccc(C)c3nc21 (stereo not given)	i	i	i	5.2	i	i
SMILES	FBW7 act	MITF primary	TEAD-YAP inh	GPR151 ag	GPR151 confirm	GPR119 ag
COC(CNC(=O)C(=O)NCC1OCCN1S(=O)(=O)c1cccs1)OC (stereo not given)	i	i	i	i	nt	nt
CCOCCCNCc1ccccc1F	i	i	i	5.2	i	i
OC(COc1cccc2ccccc12)CN1CCNCC1 (stereo not given)	i	i	i	12	i	i
COc1ccc(NC(=O)c2cc3ccc(OC)cc3oc2=Nc2ccc(C(=O)O)cc2)c(OC)c1	i	i	i	11	i	i
COc1ccc(/C=N/N(C)C2=NCCN2)c(OC)c1OC	i	i	i	6.9	i	i
Cc1cc(N/N=C/c2cccc([N+](=O)[O-])c2)nc(-c2ccccc2)n1	i	i	i	5.0	i	i
Oc1ccc(CCNc2ccnc(Nc3ccc(C(F)(F)F)cc3)n2)cc1	i	i	i	i	nt	nt
COc1cc2nc(Nc3ccc(N4CCOCC4)cc3)nc(Nc3ccccc3)c2cc1OC	i	i	i	i	nt	nt
c1ccc(-n2cnc3c(NCc4cccnc4)nc(N4CCN(c5ccccn5)CC4)nc32)cc1	i	i	i	i	nt	nt
COc1ccccc1OCC(=O)Nc1nc(CN2CCc3ccccc3C2)cs1	i	i	i	i	nt	nt
O=C(C1CC12CCN(Cc1ccc3nsnc3c1)CC2)N1CCc2ccccc2C1 (stereo not given)	i	i	i	i	nt	nt
Nc1ncc(Br)cc1S(=O)(=O)N(CCc1ccccc1)Cc1ccccc1	i	i	i	9.3	i	i
COc1cc(C(=O)N2CCCCC2)cc(Cl)c1OC	i	i	i	6.8	i	i
O=C(Nc1ccc2oc(-c3cc(Br)ccc3Cl)nc2c1)c1ccco1	i	i	i	i	nt	nt
O=C(CS(=O)CC(=O)Nc1ccc2c(c1)OCCO2)Nc1ccc(Cl)cc1 (stereo not given)	i	i	i	6.7	i	i
CCC(C)c1ccccc1OCCNCCOC (stereo not given)	i	i	i	i	nt	nt
COCC1=C(C(=O)OC)C(c2ccc(Cl)cc2Cl)n2nnnc2N1 (stereo not given)	i	i	i	i	nt	nt
Cc1nc2ccccn2c1-c1csc(Nc2cccc(Cl)c2C)n1	i	i	i	i	nt	nt
CCCOc1ccccc1/C=C1/C(=O)ON=C1C	i	i	i	7.4	i	i
O=C(NNC(=S)NCc1ccccc1)c1ccc(Br)o1	i	i	i	6.3	i	i
COc1ccc2c(c1)c(CC(=O)Nc1ncccc1C)c(C)n2C(=O)c1ccc(Cl)cc1	i	i	i	i	nt	nt
O=C(CN(c1ccccc1Cl)S(=O)(=O)c1ccccc1)NC1CC1	i	i	i	5.9	i	i
CN(Cc1ccc(OCC(O)CN2CCc3ccccc3C2)cc1)Cc1cccnc1 (stereo not given)	i	i	i	i	nt	nt
Cc1ccc(N2C(=O)CN(Cc3sccc3C)C2=S)cc1	i	i	i	i	nt	nt
O=C(CNC(=O)Cc1ccccc1)NCC(=O)OCc1ccccc1	i	i	i	i	nt	nt
CCOc1ccc(/C=N/NC(=O)C(=O)NC2CC2)cc1	i	i	i	5.7	i	i
CN1CCN(CCCCOc2ccccc2C=O)CC1	i	i	i	i	nt	nt
Cc1cc(NCc2ccccc2)nc(NCCN2CCOCC2)n1	i	i	i	6.0	i	i
O=C1CCCN1CCCNc1nc(NCc2cccc(C(F)(F)F)c2)c2ncn(C3CCCCC3)c2n1	i	i	i	5.9	i	i
